The source made the active and inactive calls.
Experiments:
Albumin (Bos taurus) = Albumin (Bos taurus) (UniProt P02769); test: bovine serum albumin binders on microarray, profiling panel, artefact control for SMM control protein annotation, biochemical, small-molecule microarray, Alexa647 label, 635/667 nm fluorescence (AID 1118); settings: BSA-A647 binding, fluorescence 635 nm, higher = more signal;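 also: score merges 667 nm emission intensity and signal-to-noise per printed compound spot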
[1] = small-molecule microarray binders of probe aXIP, primary screen, biochemical, NeuroSMM set, 635/667 nm fluorescence (AID 1119); settings: higher = more signal, called active from +8 up or from −8 down;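 also: probe is the protein aXip251-270 applied at 1 µg/mL to compound-printed slides; binding of probe to printed compounds measured as 667 nm fluorescence plus signal to noise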
[2] = small-molecule binders of probe aNOTCH3, primary screen, biochemical, small-molecule microarray, 635/667 nm fluorescence (AID 1120); settings: higher = more signal;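 also: probe is a biotin-tagged antibody raised against NOTCH3 rather than NOTCH3 protein; score merges spot fluorescence near 667 nm with spot signal to noise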
[3] = small-molecule binders of probe aNOTCH2, primary screen, biochemical, small-molecule microarray, 635/667 nm fluorescence (AID 1121); settings: higher = more signal;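 also: score merges feature fluorescence read at 667 nm with its signal to noise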
[4] = target: Carbonic anhydrase 2 (Homo sapiens) (UniProt P00918); test: CAII small-molecule binders, profiling panel, biochemical, small-molecule microarray, Alexa647-labelled CAII (AID 1122); settings: CAII-A647 binding fluorescence, higher = more signal
[5] = COS7 lysate on small-molecule microarray, probe aHis, 635 nm (AID 1123); settings: COS7 cell lysate, fluorescence, higher = more signal;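 also: z-score combines 667nm fluorescence intensity with signal-to-noise per printed compound spot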
[6] = compound binding in COS7 lysate, probe aLAP1, primary screen, cell lysate, small-molecule microarray (AID 1124); settings: probe aLAP1, fluorescence, higher = more signal;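 also: lysate comes from COS7 cells expressing LAP1 and is applied at 0.3 µg/mL; score merges spot fluorescence near 667 nm with signal-to-noise over triplicate slides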
Sam68 (KHDRBS1) = test: Sam68 small-molecule binders, primary screen, biochemical, small-molecule microarray, 635 nm fluorescence (AID 1125); settings: small-molecule microarray binding, higher = more signal;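 also: score merges 667 nm channel intensity with signal to noise over triplicate slides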
[7] = tested on: Chordin-like protein 2 (CHRDL2); test: CHRDL2 small-molecule binders, primary screen, biochemical, small-molecule microarray, 635 nm fluorescence (AID 1126); settings: small-molecule microarray binding, fluorescence 635 nm; higher = more signal;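 also: printed compound slides probed with Chrdl2 protein at 4 µg/mL for 1 h at 4 C; score merges 667 nm emission intensity with signal to noise over three replicate slides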
[8] = target: Concanavalin-A (Canavalia ensiformis) (UniProt P02866); test: ConA small-molecule binders, primary screen, artefact control for SMM control protein annotation, biochemical, small-molecule microarray, Alexa647 label, 635 nm (AID 1127); settings: ConA-A647 binding fluorescence, higher = more signal;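 also: z combines 667 nm emission intensity with signal-to-noise across three replicate slides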
[9] = anti-His antibody binders, primary screen, artefact control for SMM control protein annotation, biochemical, small-molecule microarray, 635 nm fluorescence (AID 1128); settings: anti-His Alexa647 antibody binding, higher = more signal;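 also: score merges feature fluorescence with signal-to-noise for each printed compound spot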
[10] = tested on: Human papillomavirus type 1a E7 protein (residues 1-88); test: HPV1a E7 small-molecule binders, primary screen, biochemical, small-molecule microarray, residues 1-88, 635 nm (AID 1129); settings: small-molecule microarray binding, fluorescence 635 nm; higher = more signal
[11] = target: Focal adhesion kinase 1 (Homo sapiens) (UniProt Q05397); test: small-molecule microarray binders of FAK, primary screen, biochemical, 635/667 nm fluorescence, BSA, DTT (AID 1130); settings: PTK2 binding, 635 nm fluorescence, higher = more signal;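 also: composite of spot emission at 667 nm and signal to noise over triplicate slides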
[12] = tested on: Fibrinogen (Alexa647-labelled); test: fibrinogen binders on compound microarrays, profiling panel, artefact control for SMM control-protein annotation, biochemical, small-molecule microarray, 635/667 nm fluorescence (AID 1131); settings: fibrinogen-A647 binding fluorescence, higher = more signal;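 also: z-score merges 667 nm fluorescence with per-spot signal-to-noise over triplicate slides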
[13] = target: Follistatin (Homo sapiens) (UniProt P19883); test: follistatin binders on small-molecule microarrays, primary screen, biochemical, small-molecule microarray, 635/667 nm fluorescence (AID 1132); settings: FST binding, 635 nm fluorescence, higher = more signal
[14] = target: Fibroblast growth factor 2 (Homo sapiens) (UniProt P09038); test: FGF2 binders on small-molecule microarrays, primary screen, biochemical, small-molecule microarray, 635/667 nm fluorescence (AID 1133); settings: small-molecule microarray binding, FGF2, fluorescence 635/667; higher = more signal
[15] = mitochondrial membrane potential change in A549 cells, profiling panel, cell-based, JC-1 fluorescence, basal, 24 h, 100 nL (AID 1138); settings: higher = more signal;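 also: A549 lung adenocarcinoma cells under basal conditions with no added stimulus; test concentration not given here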
Lefty1 = Lefty1 binders on small-molecule microarrays, primary screen, biochemical, small-molecule microarray, 635/667 nm fluorescence (AID 1139); settings: small-molecule microarray binding, fluorescence 635/667; higher = more signal
[16] = tested on: wheat germ agglutinin (Triticum aestivum), Alexa647-labelled; test: wheat germ agglutinin binders on compound microarrays, profiling panel, artefact control for SMM control-protein annotation, biochemical, small-molecule microarray, 635/667 nm fluorescence (AID 1140); settings: WGA-A647 binding, 635 nm fluorescence, higher = more signal;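 also: score merges 667 nm feature emission with signal to noise over triplicate slides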
[17] = target: Luciferin 4-monooxygenase (Photinus pyralis) (UniProt P08659); test: firefly luciferase enzyme inhibitors, primary screen, biochemical, luminescence, purified enzyme, 2006 set (AID 1141); settings: SteadyGlo luminescence, 30 min, higher = more signal, called active from +8 up or from −8 down;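 also: cell-free assay with purified firefly luciferase at 100 ng per well in PBS; test concentration not given here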
Luciferin 4-monooxygenase (Photinus pyralis), sequence (P08659 whole entry, looked up): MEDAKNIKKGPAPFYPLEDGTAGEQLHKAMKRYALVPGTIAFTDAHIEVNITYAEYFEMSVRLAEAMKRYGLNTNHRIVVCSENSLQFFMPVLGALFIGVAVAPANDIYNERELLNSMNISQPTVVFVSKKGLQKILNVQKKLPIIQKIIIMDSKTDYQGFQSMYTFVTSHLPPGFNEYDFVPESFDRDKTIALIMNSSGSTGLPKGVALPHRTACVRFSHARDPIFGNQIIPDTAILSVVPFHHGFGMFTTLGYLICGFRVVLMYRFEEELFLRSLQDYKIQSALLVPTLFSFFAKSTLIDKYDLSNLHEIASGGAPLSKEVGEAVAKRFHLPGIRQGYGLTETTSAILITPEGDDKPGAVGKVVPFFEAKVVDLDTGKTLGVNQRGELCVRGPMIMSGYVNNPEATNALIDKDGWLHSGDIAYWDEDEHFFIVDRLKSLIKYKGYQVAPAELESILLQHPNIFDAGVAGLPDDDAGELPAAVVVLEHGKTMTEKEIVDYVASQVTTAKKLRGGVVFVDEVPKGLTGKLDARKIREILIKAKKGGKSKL

Follistatin (Homo sapiens), sequence (P19883 whole entry, looked up): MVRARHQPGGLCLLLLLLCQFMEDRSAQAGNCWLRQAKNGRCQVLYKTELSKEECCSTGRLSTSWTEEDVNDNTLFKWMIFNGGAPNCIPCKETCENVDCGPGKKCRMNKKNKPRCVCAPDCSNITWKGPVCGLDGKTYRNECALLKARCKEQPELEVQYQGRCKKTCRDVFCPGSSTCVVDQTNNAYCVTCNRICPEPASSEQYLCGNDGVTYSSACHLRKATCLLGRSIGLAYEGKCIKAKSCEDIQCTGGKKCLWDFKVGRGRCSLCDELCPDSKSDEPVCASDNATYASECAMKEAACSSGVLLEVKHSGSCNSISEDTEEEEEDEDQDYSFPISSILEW
Fibroblast growth factor 2 (Homo sapiens), sequence (P09038 whole entry, looked up): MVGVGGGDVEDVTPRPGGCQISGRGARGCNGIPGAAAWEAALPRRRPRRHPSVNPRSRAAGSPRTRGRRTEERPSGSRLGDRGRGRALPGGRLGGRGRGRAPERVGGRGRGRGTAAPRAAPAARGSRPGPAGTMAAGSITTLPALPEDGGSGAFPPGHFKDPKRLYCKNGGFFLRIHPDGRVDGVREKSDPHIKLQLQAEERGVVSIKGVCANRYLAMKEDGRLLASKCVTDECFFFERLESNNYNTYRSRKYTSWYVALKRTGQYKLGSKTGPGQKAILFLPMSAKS
Focal adhesion kinase 1 (Homo sapiens), sequence (Q05397 whole entry, looked up): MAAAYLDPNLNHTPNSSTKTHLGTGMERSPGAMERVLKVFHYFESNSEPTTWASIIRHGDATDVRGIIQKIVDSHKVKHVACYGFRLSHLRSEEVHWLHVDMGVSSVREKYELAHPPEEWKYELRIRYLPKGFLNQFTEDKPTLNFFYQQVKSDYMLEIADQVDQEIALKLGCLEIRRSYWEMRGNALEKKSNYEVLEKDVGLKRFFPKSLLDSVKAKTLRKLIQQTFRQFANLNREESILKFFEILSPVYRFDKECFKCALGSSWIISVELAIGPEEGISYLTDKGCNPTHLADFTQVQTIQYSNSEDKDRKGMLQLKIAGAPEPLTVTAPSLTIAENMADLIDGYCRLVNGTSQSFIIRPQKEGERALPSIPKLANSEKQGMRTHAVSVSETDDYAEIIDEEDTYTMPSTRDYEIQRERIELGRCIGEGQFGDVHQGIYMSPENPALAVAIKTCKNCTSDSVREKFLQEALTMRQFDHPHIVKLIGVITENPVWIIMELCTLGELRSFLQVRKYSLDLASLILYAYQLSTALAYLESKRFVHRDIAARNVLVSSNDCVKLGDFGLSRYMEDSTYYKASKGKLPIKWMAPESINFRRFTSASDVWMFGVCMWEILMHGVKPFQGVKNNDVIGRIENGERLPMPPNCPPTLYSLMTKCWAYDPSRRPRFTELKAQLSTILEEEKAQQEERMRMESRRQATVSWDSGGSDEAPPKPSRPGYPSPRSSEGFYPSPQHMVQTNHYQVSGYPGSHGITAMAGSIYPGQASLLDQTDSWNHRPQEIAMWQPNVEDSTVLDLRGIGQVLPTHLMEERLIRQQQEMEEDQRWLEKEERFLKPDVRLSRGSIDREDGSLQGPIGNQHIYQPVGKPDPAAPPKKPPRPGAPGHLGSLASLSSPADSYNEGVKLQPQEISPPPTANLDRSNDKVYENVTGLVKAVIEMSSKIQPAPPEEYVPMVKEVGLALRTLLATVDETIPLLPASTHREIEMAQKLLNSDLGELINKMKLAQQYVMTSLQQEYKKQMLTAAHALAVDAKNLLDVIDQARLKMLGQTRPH
Albumin (Bos taurus), sequence (P02769 whole entry, looked up): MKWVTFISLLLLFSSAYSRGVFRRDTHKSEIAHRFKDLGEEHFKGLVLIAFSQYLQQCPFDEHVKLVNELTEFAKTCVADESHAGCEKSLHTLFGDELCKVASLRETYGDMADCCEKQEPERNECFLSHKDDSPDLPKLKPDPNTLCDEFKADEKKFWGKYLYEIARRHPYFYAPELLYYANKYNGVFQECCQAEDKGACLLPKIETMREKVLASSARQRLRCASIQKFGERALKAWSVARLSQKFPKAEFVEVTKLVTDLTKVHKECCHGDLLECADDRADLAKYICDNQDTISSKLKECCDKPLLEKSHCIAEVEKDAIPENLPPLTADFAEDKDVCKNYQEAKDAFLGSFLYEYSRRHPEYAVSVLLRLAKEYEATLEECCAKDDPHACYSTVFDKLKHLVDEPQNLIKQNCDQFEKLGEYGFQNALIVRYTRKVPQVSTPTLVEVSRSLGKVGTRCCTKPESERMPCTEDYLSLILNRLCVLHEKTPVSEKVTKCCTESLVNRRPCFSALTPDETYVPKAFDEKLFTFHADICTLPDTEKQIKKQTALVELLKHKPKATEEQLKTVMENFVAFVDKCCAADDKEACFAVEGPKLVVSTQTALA
Concanavalin-A (Canavalia ensiformis), sequence (P02866 whole entry, looked up): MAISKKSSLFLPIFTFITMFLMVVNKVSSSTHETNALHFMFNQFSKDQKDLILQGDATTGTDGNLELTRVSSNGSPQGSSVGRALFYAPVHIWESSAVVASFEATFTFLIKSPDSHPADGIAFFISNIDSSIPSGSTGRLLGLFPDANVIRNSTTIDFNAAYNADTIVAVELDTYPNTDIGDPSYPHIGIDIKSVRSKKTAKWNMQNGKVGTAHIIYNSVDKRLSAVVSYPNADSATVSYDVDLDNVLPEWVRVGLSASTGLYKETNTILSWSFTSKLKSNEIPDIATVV

Structure (SMILES)	composite z-score (Albumin (Bos taurus))	composite Z-score [1]	composite z-score [2]	composite z-score [3]	composite z-score [4]	composite z-score [5]	composite z-score [6]	composite z-score (Sam68 (KHDRBS1))	composite z-score [7]	composite z-score [8]	composite z-score [9]	composite z-score [10]	composite z-score [11]	composite z-score [12]	composite z-score [13]	composite z-score [14]	z-score [15]	composite z-score (Lefty1)	composite z-score [16]	z-score [17]
Cc1ccc(S(=O)(=O)NC(CCc2ccccc2)CC(=O)C(C)(C)C)cc1 (stereo not given)	-0.122	0.6 (inactive)	0.0591	-0.0984	0.0117	0.0881	-0.113	0.93	0.686	0.87	0.569	0.7	0.0786	0.821	0.615	0.939	-0.124	0.625	0.693	0.74 (inactive)
COc1ccc(COC(=O)NN=C2C[C@@H](O)[C@@H](O)[C@@H]3[C@@H]4C(=O)N(Cc5ccccc5)C(=O)[C@@H]4CC[C@H]23)cc1	0.719	-0.201 (inactive)	0.0418	-0.348	-0.17	0.341	-0.173	0.0827	-0.709	-0.266	-0.382	-0.111	0.0115	-0.519	-0.311	-0.977	0.235	-0.403	0.266	0.893 (inactive)
CO[C@@H]1C=CCC(=O)N2CCC[C@H]2C(=O)OC[C@@H](C)C(=O)OC[C@H]1C	-0.709	1.36 (inactive)	0.138	-0.0109	-0.31	-0.0865	-0.176	0.465	1.05	-1.08	0.21	-0.565	-0.267	-0.294	1.34	1.33	2.01	0.925	-0.7	-1.1 (inactive)
CCOC(=O)[C@H](CC(C)C)NC(=O)CCC1CC(OC(=O)NCc2ccc3c(c2)OCO3)CC2(CCCC(COC(=O)NCC(c3ccccc3)c3ccccc3)O2)O1 (stereo not given in full)	0.23	0.142 (inactive)	0.0876	-0.147	0.538	0.674	-0.144	0.714	0.0432	1.09	0.423	0.572	-0.2	0.683	0.669	0.191	-0.025	1.32	0.61	0.864 (inactive)
CCOC(=O)[C@H](CC(C)C)NC(=O)CCC1CC(OC(=O)NCc2ccc3c(c2)OCO3)CC2(CCCC(COC(=O)NCCCN3CCCC3=O)O2)O1 (stereo not given in full)	-0.0359	-0.0273 (inactive)	0.0196	-0.108	0.0039	0.659	0.178	1.33	0.325	1.08	0.581	1.15	0.115	0.741	0.476	1.12	1.26	0.803	0.911	0.0579 (inactive)
Cc1cc2c(nc1C)CCCCN2CC(C)ON=C1[C@H]2CCn3c(=O)n(-c4ccccc4)c(=O)n3[C@H]2[C@H](O)[C@@H]2O[C@H]12 (stereo not given in full)	0.762	-0.343 (inactive)	0.0562	-0.117	0.435	0.812	0.0072	0.573	0.373	-0.765	0.761	-0.0951	-0.0065	0.7	0.7	0.875	-0.196	1.31	1	-0.661 (inactive)
COC(=O)CC=C[C@@H](C)[C@@H]1C=C[C@H](O)[C@@H](CO)O1	0.0642	0.0543 (inactive)	-0.364	-0.0717	-0.184	0.189	-0.171	-0.111	0.951	-0.379	-0.29	0.392	-0.281	0.201	1.04	0.413	0.204	0.767	-0.375	-0.203 (inactive)
C[C@@H](c1ccccc1)N1C(=O)[C@H]2[C@H]3[C@H](O)[C@H](O)CC(=NO[C@@H]4O[C@H](CO)[C@@H](O)[C@H](O)[C@H]4O)[C@@H]3CC[C@H]2C1=O	0.423	-0.766 (inactive)	0.0996	-0.109	-0.157	0.335	-0.0315	0.258	0.25	0.411	0.26	0.585	-0.0533	0.19	0.31	0.281	0.269	0.351	-0.0604	0.351 (inactive)
O=C1C=C[C@@H](O)[C@@H]2[C@@H]3C(=O)N(c4ccc(F)cc4F)C(=O)[C@@H]3CC[C@@H]12	0.351	0.331 (inactive)	0.0409	-0.0772	-0.0233	-0.303	-0.113	0.157	0.717	0.753	-0.0956	0.437	0.103	0.61	0.791	0.602	0.784	0.564	0.215	-1.71 (inactive)
COc1ccc(O[C@@H]2[C@H](O)CO[C@@H]2C=Cc2ccccc2)cc1	-0.0176	0.0831 (inactive)	-0.0343	-0.115	-0.053	-0.39	0.0909	0.0255	0.211	0.37	-0.198	-0.222	0.166	-0.223	0.409	0.758	-0.464	0.397	-0.124	-0.451 (inactive)
COc1ccc(O[C@H]2C=C[C@@H](c3ccccc3)O[C@@H]2COC(=O)CCC(C)=NOC(C)CN2CCCc3nc(C)c(C)cc32)cc1 (stereo not given in full)	0.247	1.32 (inactive)	0.0013	-0.106	0.21	0.676	0.304	1.31	0.43	1.01	0.264	1.11	0.0304	0.381	0.653	0.584	1.89	0.901	-0.028	0.503 (inactive)

Source: PubChem BioAssay
